Experimental data: PubChem BioAssay (Tox21)
Results filed as inconclusive are left out. Entries that show only a call come without a potency. Active and inactive are the calls of the source. Unless noted, calls follow the shape of the dose curve; as a rule, active = well fitted curve in the direction sought with a large enough effect in the repeat runs; inconclusive = weak or mixed curves; inactive = no such curve, though single readings can be large; an effect the other way counts as inactive or inconclusive.

Experiments:
[1] = molecular target: Aryl hydrocarbon receptor (Homo sapiens) (UniProt P35869); assay: qHTS assay to identify small molecule that activate the aryl hydrocarbon receptor (AhR) signaling pathway (AID 743085);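 also: HG2L7.5c1 human HepG2 liver cells with stably integrated DRE-driven firefly reporter; series mostly up to about 70 µM; nearly all actives have a fitted effect of over 15% in size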
How it was run: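 Steps: seed HepG2-AhR-luc cells; allow 5 h at 37C; pin-transfer test compound or vehicle; incubate 24 h at 37C; add viability dye (30 min, 37C) and read fluorescence; add luciferase substrate (30 min, RT) and read luminescence.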

[2] = qHTS assay to identify small molecule that activate the aryl hydrocarbon receptor (AhR) signaling pathway - cell viability counter screen (AID 743086); also: nearly all actives have a fitted effect of over 45% in size; also: potency is read from the fitted curve at half-maximal effect
How it was run: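 HepG2-AhR-luc (HG2L7.5c1) cells, 4000/well, were preincubated 5 h at 37C, exposed to compound in qHTS format for 24 hr at 37C, then given CellTiter-Fluor for 30 min; viability was read as fluorescence in the reporter wells.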

[3] = molecular target: Peroxisome proliferator-activated receptor gamma (Homo sapiens) (UniProt P37231); assay: qHTS assay to identify small molecule agonists of the peroxisome proliferator-activated receptor gamma (PPARg) signaling pathway (AID 743094; active = well fitted activation curve with a large enough effect in the signal ratio in the repeat runs, not every such curve was filed as active; the % refers to the signal ratio)
How it was run: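 Agonist activity was taken from a beta-lactamase reporter (FRET substrate, 1 h at room temperature) in HEK293H cells carrying a PPARg UAS-bla construct. Compounds in DMSO were incubated 17 h at 37C after a 5 h cell pre-incubation.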

[4] = molecular target: Peroxisome proliferator-activated receptor gamma (Homo sapiens) (UniProt P37231); assay: qHTS assay to identify small molecule antagonists of the peroxisome proliferator-activated receptor gamma (PPARg) signaling pathway (AID 743191; calls by dose curve; also: series mostly up to about 63 µM; nearly all actives have a fitted effect of over 30% in size)
How it was run: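 GeneBLAzer PPARg UAS-bla HEK293H cells carrying a UAS-driven beta-lactamase reporter were plated at 3000 cells/well, preincubated 5 h at 37C, then given compound for 17 h at 37C; LiveBLAzer B/G FRET substrate was read after 1 h at room temperature.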

[5] = qHTS assay to identify small molecule antagonists of the peroxisome proliferator-activated receptor gamma (PPARg) signaling pathway - cell viability counter screen (AID 743194); settings: Potency: co-treated with 50 nM rosiglitazone; also: nearly all actives have a fitted effect of over 55% in size
How it was run: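 PPARg-UAS-bla HEK293H cells were plated, rested 5 h at 37 C, then treated with compounds plus rosiglitazone (50 nM final) for 17 h at 37 C; viability was then read by CellTiter-Glo luminescence after 30 min at room temperature.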

[6] = qHTS assay for small molecule agonists of the antioxidant response element (ARE) signaling pathway (AID 743202; active = well fitted activation curve with a large enough effect in the signal ratio in the repeat runs, not every such curve was filed as active; the % refers to the signal ratio)
How it was run: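 Steps: seed ARE-bla HepG2 cells (2,000/well); incubate 5 h at 37 C; add compounds by pin tool; incubate 16 h at 37 C; add FRET substrate; read fluorescence after 2 h at RT.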

[7] = qHTS assay for small molecule agonists of the antioxidant response element (ARE) signaling pathway - cell viability counter screen (AID 743203; calls by dose curve; also: nearly all actives have a fitted effect of over 55% in size)
How it was run: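 Viability counter screen: CellTiter-Glo luminescence, read after 30 min at room temperature, in ARE-bla HepG2 wells. Compound exposure lasted 16 h at 37C/5% CO2, following a 5 h pre-incubation of the cells after plating.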

[8] = qHTS assay for small molecule activators of the heat shock response signaling pathway - cell viability counter screen (AID 743209); also: nearly all actives have a fitted effect of over 50% in size
How it was run: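 Cytotoxicity counter screen run in the same wells as the heat-shock bla reporter assay: HeLa HSE-bla cells, 5 h compound exposure at 37 C, viability read by CellTiter-Glo luminescence.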

[9] = qHTS assay for small molecule activators of the heat shock response signaling pathway (AID 743210; active = well fitted activation curve with a large enough effect in the signal ratio in the repeat runs, with a control signal flat, not every such curve was filed as active; the % refers to the signal ratio;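 also: HeLa cells with beta-lactamase reporter driven by heat shock elements; series mostly up to about 63 µM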)
How it was run: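 Activation of heat shock element-controlled beta-lactamase expression is measured in HeLa cells by LiveBLAzer FRET fluorescence, with compound exposure lasting 5 h at 37 C and substrate loading 2.5 h at room temperature.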

[10] = qHTS assay to identify small molecule agonists of the peroxisome proliferator-activated receptor delta (PPARd) signaling pathway - cell viability counter screen (AID 743211); also: nearly all actives have a fitted effect of over 55% in size
How it was run: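 Viability of GeneBLAzer PPARd UAS-bla HEK293H cells was assessed after 17 h compound incubation at 37C, using CellTiter-Glo reagent added after the reporter read and luminescence recorded 30 min later.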

[11] = molecular target: Peroxisome proliferator-activated receptor delta (Homo sapiens) (UniProt Q03181); assay: qHTS assay to identify small molecule agonists of the peroxisome proliferator-activated receptor delta (PPARd) signaling pathway (AID 743212; calls by dose curve)
How it was run: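 Cells expressing a UAS-driven beta-lactamase reporter (PPARd-bla HEK293H) were given test compounds after a 5 h settle and kept at 37 C. Reporter activity was then measured as FRET fluorescence using LiveBLAzer B/G substrate.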

[12] = molecular target: Peroxisome proliferator-activated receptor delta (Homo sapiens) (UniProt Q03181); assay: qHTS assay to identify small molecule antagonists of the peroxisome proliferator-activated receptor delta (PPARd) signaling pathway (AID 743215; active = well fitted inhibition curve with a large enough effect in the signal ratio in the repeat runs, not every such curve was filed as active; the % refers to the signal ratio;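 also: cells stimulated with agonist L165041 at 300 nM final during compound exposure; series mostly up to about 62 µM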)
How it was run: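 Agonist L165041 (300 nM final) added with compound to PPARd-bla HEK293H UAS-bla reporter cells; 17 h incubation at 37 C. Read-out: LiveBLAzer FRET substrate, 2 h at room temperature, fluorescence intensity.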

[13] = molecular target: Bile acid receptor (Homo sapiens) (UniProt Q96RI1); assay: qHTS assay to identify small molecule antagonists of the farnesoid-X-receptor (FXR) signaling pathway (AID 743217; active = well fitted inhibition curve with a large enough effect in the signal ratio in the repeat runs, not every such curve was filed as active; the % refers to the signal ratio)
How it was run: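 Antagonist mode: chenodeoxycholic acid at 50 uM final stimulates a UAS-driven beta-lactamase reporter in HEK 293T FXR-bla cells during 16 h, 37C compound exposure. Read-out is FRET substrate fluorescence after 2 h at room temperature.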

[14] = qHTS assay to identify small molecule agonists of the farnesoid-X-receptor (FXR) signaling pathway - cell viability counter screen (AID 743218); also: nearly all actives have a fitted effect of over 45% in size
How it was run: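 Viability counter screen in the same wells: CellTiter-Glo luminescence, 30 min room-temperature incubation, measured after the beta-lactamase read. Cells were GeneBLAzer FXR-UAS-bla HEK 293T, compound-treated 16 h at 37C.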

[15] = molecular target: Bile acid receptor (Homo sapiens) (UniProt Q96RI1); assay: qHTS assay to identify small molecule agonists of the farnesoid-X-receptor (FXR) signaling pathway (AID 743220; active = well fitted activation curve with a large enough effect in the signal ratio in the repeat runs, not every such curve was filed as active; the % refers to the signal ratio)
How it was run: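 FXR-UAS-bla HEK 293T cells carrying a UAS-driven beta-lactamase reporter were plated for 5 h at 37C/5% CO2, then exposed to DMSO-dissolved Tox21 10K compounds for 16 h at 37C. A LiveBLAzer B/G FRET substrate was loaded for 2 h at room temperature before fluorescence reading.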

[16] = qHTS assay to identify small molecule antagonists of the farnesoid-X-receptor (FXR) signaling pathway - cell viability counter screen (AID 743221; active = well fitted cell-killing curve with a large enough effect in the repeat runs, not every such curve was filed as active; also: nearly all actives have a fitted effect of over 50% in size)
How it was run: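 Quantitative HTS of the Tox21 10K library run in parallel with the beta-lactamase reporter read. HEK 293T cells carrying a UAS-driven bla reporter got compound and 50 uM CDCA (final) for 16 h; ATP-based luminescence followed.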

[17] = qHTS assay to identify small molecule agonists of the vitamin D receptor (VDR) signaling pathway - cell viability counter screen (AID 743224); also: nearly all actives have a fitted effect of over 50% in size; also: potency is read from the fitted curve at half-maximal effect
How it was run: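 Counter screen run in the same wells as the VDR-bla reporter assay: CellTiter-Glo luminescence, 30 min at room temperature, after 16 h compound treatment at 37C of cells pre-plated for 4 h.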

[18] = qHTS assay to identify small molecule antagonists of the peroxisome proliferator-activated receptor delta (PPARd) signaling pathway - cell viability counter screen (AID 743213); also: nearly all actives have a fitted effect of over 50% in size; also: potency is read from the fitted curve at half-maximal effect
How it was run: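 HEK293H PPARd UAS-bla cells, 5 h pre-incubation, compound + L165041 300 nM final, 17 h 37 C; B/G FRET substrate 2 h RT; then CellTiter-Glo 30 min RT, luminescence.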

[19] = molecular target: Vitamin D3 receptor (Homo sapiens) (UniProt P11473); assay: qHTS assay to identify small molecule agonists of the vitamin D receptor (VDR) signaling pathway (AID 743222; calls by dose curve)
How it was run: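 Agonist mode, beta-lactamase reporter: fluorescence from LiveBLAzer B/G FRET substrate (2 h, room temperature) read after 16 h compound treatment at 37 C of VDR-bla cells, which were pre-incubated 4 h after seeding.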

[20] = molecular target: Vitamin D3 receptor (Homo sapiens) (UniProt P11473); assay: qHTS assay to identify small molecule antagonists of the vitamin D receptor (VDR) signaling pathway (AID 743223; active = well fitted inhibition curve with a large enough effect in the signal ratio in the repeat runs, not every such curve was filed as active; the % refers to the signal ratio)
How it was run: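 Fluorescence from LiveBLAzer B/G FRET substrate, read after 2 h at room temperature, reflects beta-lactamase reporter activity in VDR-bla cells treated 16 h at 37C with compounds and agonist 1alpha,25-dihydroxyvitamin D3 (3 nM final).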

Bile acid receptor (Homo sapiens), sequence (Q96RI1 whole entry, looked up): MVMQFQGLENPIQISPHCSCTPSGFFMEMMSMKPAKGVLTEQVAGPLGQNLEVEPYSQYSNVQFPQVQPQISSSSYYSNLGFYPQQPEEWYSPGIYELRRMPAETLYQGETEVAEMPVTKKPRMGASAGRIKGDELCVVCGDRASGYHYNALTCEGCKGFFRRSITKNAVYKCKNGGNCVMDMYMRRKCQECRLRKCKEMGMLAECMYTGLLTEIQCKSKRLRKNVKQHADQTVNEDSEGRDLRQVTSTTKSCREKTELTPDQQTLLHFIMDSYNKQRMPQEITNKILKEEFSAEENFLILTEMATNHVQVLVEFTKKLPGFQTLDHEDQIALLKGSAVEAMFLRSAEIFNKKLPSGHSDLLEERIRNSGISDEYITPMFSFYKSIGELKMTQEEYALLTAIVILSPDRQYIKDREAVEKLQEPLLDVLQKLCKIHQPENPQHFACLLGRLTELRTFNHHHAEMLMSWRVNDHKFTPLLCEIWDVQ
Vitamin D3 receptor (Homo sapiens), sequence (P11473 whole entry, looked up): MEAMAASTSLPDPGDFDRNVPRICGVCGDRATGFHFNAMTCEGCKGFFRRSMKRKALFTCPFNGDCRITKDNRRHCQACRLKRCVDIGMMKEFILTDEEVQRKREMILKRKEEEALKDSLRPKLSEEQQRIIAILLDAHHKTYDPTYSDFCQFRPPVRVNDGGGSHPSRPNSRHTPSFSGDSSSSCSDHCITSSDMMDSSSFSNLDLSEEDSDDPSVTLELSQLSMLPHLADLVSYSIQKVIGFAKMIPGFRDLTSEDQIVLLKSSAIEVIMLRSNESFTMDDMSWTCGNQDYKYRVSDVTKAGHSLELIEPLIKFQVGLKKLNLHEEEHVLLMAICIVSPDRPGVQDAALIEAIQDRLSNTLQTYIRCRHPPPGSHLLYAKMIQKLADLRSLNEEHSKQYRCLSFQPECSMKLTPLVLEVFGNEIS
Peroxisome proliferator-activated receptor gamma (Homo sapiens), sequence (P37231 whole entry, looked up): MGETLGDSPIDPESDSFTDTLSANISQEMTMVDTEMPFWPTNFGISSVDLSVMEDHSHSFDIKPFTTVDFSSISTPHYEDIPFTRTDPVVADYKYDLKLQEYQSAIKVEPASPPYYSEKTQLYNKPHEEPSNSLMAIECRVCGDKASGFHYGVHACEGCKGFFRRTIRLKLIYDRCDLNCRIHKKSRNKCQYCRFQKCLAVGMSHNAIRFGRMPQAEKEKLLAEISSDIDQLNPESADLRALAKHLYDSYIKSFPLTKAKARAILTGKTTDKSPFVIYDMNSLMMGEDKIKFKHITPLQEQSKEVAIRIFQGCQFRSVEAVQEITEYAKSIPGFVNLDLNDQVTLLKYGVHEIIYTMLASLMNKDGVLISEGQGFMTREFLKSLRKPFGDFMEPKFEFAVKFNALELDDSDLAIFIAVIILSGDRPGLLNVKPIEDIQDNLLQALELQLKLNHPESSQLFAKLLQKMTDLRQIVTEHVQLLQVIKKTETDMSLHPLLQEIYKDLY
Peroxisome proliferator-activated receptor delta (Homo sapiens), sequence (Q03181 whole entry, looked up): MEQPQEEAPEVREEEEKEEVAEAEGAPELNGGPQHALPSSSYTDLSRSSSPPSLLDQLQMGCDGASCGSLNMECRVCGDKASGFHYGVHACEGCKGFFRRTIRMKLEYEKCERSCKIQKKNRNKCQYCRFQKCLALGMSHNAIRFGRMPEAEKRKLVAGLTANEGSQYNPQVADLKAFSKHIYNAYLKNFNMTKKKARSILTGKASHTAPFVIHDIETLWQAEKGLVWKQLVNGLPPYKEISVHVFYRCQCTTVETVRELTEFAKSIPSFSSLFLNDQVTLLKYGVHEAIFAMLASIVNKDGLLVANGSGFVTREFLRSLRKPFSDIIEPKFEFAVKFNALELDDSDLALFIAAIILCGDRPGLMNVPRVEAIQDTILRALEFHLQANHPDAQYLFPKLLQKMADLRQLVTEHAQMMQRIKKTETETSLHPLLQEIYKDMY
Aryl hydrocarbon receptor (Homo sapiens), sequence (P35869 whole entry, looked up): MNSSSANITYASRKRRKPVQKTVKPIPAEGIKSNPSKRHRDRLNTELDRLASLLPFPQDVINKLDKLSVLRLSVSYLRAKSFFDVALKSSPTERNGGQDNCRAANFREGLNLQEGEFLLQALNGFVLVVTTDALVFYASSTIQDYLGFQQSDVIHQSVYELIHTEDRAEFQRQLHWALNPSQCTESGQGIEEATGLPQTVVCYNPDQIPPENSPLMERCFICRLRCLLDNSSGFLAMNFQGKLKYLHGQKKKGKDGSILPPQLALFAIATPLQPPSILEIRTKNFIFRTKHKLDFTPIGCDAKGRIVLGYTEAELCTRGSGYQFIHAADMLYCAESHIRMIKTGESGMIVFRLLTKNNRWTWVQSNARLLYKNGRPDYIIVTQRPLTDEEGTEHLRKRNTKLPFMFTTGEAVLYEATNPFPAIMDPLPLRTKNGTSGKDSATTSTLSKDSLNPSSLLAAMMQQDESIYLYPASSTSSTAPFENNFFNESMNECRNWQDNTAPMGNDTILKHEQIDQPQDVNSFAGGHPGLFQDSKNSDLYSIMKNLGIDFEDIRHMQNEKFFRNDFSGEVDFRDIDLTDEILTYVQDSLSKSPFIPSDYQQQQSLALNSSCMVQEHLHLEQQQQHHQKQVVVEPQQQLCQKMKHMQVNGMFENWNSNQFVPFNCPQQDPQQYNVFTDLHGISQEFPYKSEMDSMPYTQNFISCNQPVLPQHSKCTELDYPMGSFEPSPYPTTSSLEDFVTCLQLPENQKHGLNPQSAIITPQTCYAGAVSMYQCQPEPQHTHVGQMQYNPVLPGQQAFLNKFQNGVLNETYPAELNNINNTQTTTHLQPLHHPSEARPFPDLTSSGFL

Row | Structure (SMILES) | Potency [1] | Potency [2] | Potency [3] | Potency [4] | Potency [5] | Potency [6] | Potency [7] | Potency [8] | Potency [9] | Potency [10] | outcome [11] | Potency [12] | Potency [13] | Potency [14] | outcome [15] | Potency [16] | Potency [17] | Potency [18] | outcome [19] | Potency [20]
1 | Clc1ccc2ccccc2c1 | inactive | inactive | inactive | inactive | inactive | inactive | inactive | inactive | inactive | inactive | inactive | inactive | inactive | inactive | inactive | inactive | inactive |  |  | 
2 | CN(C)N | inactive | inactive | inactive | inactive | inactive | inactive | inactive | inactive | inactive |  | inactive | inactive |  | inactive |  | inactive |  | inactive | inactive | inactive
3 | C[N+]1(CCF)[C@@H]2CC[C@H]1CC(OC(=O)C(O)(c1ccccc1)c1ccccc1)C2 (stereo partly specified) | inactive | inactive | inactive | inactive | inactive | inactive | inactive | inactive | inactive | inactive | inactive | inactive | inactive | inactive | inactive |  |  | inactive | inactive | inactive
4 | O=CC=O | inactive | inactive | inactive | inactive | inactive | inactive |  |  | inactive | inactive | inactive | inactive |  | inactive |  | inactive | inactive | inactive |  | 
5 | CC(C)(C)NCC(O)c1ccccc1Cl (stereo unspecified) | inactive | inactive | inactive | inactive | inactive | inactive |  | inactive | inactive |  |  |  |  | inactive | inactive | inactive | inactive | inactive |  | 
6 | Cc1cnc(C2=NC(C)(C(C)C)C(=O)N2)c(C(=O)O)c1 (stereo unspecified) | inactive | inactive | inactive | inactive | inactive | inactive | inactive | inactive | inactive |  | inactive | inactive |  | inactive |  |  | inactive | inactive | inactive | inactive
7 | O=S(=O)(c1ccccc1)c1ccccc1 | inactive | inactive | inactive | inactive | inactive | inactive | inactive | inactive | inactive | inactive | inactive | inactive | inactive | inactive |  |  | inactive |  | inactive | 
8 | C[Si](Cn1cncn1)(c1ccc(F)cc1)c1ccc(F)cc1 | inactive | 28.2 µM (active) | inactive | inactive | inactive | inactive | inactive | inactive | inactive | inactive | inactive |  |  |  | inactive |  | 12.7 µM (active) | 38.9 µM (active) |  | 
9 | CN[C@@H](C)[C@H](O)c1ccccc1 | inactive | inactive | inactive | inactive | inactive | inactive | inactive | inactive | inactive |  | inactive | inactive | inactive |  | inactive |  | inactive | inactive | inactive | inactive
10 | CCCCOC(=O)CCC(=O)OCCCC | inactive | inactive | inactive | inactive | inactive | inactive | inactive | inactive | inactive | inactive | inactive |  |  | inactive |  |  |  | inactive |  | 
11 | CCOC(=O)c1cncn1C(C)c1ccccc1 (stereo unspecified) | inactive | inactive | inactive | inactive | inactive | inactive | inactive |  | inactive | inactive | inactive | inactive |  | inactive |  | inactive |  | inactive |  | 
12 | CCC(C)(C)O | inactive | inactive | inactive | inactive | inactive | inactive | inactive | inactive | inactive | inactive | inactive | inactive |  | inactive |  | inactive | inactive | inactive | inactive | inactive
13 | CN1CC[C@]23c4c5ccc(O)c4O[C@H]2[C@@H](O)C=C[C@H]3[C@H]1C5 | inactive | inactive | inactive | inactive | inactive | inactive | inactive | inactive |  | inactive |  |  |  | inactive |  | inactive | inactive | inactive | inactive | inactive
14 | CCOP(=S)(S)OCC | inactive | inactive | inactive | inactive | inactive | inactive | inactive | inactive | inactive | inactive |  | inactive | inactive | inactive | inactive | inactive | inactive | inactive | inactive | inactive
15 | O=C(N[C@H]1CN2CCC1CC2)c1ccc2c(c1)OCCO2 | inactive | inactive | inactive | inactive | inactive | inactive |  | inactive | inactive | inactive | inactive |  |  | inactive |  |  |  | inactive |  | inactive
16 | CC(C)CCON=O | inactive | inactive | inactive | inactive | inactive | inactive | inactive | inactive | inactive |  | inactive | inactive |  | inactive |  |  |  | inactive | inactive | 
17 | CCOC(=O)C1OC1(C)c1ccccc1 (stereo unspecified) | inactive | inactive | inactive | inactive | inactive | inactive |  |  | inactive | inactive |  |  |  | inactive |  | inactive | inactive | inactive |  | 
18 | CCN(C(C)=O)c1cccc(-c2ccnc3c(C#N)cnn23)c1 | inactive | inactive | inactive | inactive | inactive | inactive | inactive | inactive | inactive | inactive |  |  |  | inactive | inactive | inactive | inactive | inactive | inactive | inactive
